Source: PubChem BioAssay
A selection: hits, their analogues and other compounds. The true share with any hit is near 2.6%.
Cruzain inh noDet – inhibitors of Trypanosoma cruzi cruzain without detergent; P25779; purified cruzain, Z-FR-AMC fluorescence, no detergent; Potency, µM, for inactives: max response, negative = inhibition, actives largely listed as inhibitors; 200,000 compounds, 2.3% hits; AID 1476;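 further: plate controls were enzyme without inhibitor for no effect and buffer without enzyme for full effect; nearly all actives have a fitted effect of over 40% in size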
Target sequence (P25779 123-467 limits assumed): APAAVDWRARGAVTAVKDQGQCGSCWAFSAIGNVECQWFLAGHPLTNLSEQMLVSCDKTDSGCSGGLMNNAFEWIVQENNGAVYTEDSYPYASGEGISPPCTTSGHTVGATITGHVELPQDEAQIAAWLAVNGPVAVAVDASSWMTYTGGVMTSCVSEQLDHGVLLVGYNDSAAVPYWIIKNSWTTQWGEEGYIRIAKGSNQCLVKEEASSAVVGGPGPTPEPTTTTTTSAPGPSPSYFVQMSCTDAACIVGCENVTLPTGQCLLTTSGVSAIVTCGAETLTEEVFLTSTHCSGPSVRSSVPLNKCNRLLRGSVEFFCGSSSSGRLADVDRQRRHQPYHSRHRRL
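Purified cruzain at 1.5 nM, pre-incubated 15 min with compound at room temperature in 100 mM sodium acetate pH 5.5, 5 mM DTT, 0.00005% Triton X-100. Reaction started with 2 uM Z-FR-AMC; AMC fluorescence increase over 60 s gives rate.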
Cruzain inh Det – blocks cruzain activity in presence of Triton detergent; P25779; purified cruzain, Z-FR-AMC fluorescence, 0.01% Triton; Potency, µM, for inactives: max response, negative = inhibition, usual class: inhibitors; 200,000 compounds, 0.43% hits; AID 1478;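 further: plate controls were neutral wells for no effect and buffer without enzyme for full effect; nearly all actives have a fitted effect of over 40% in size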
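Enzyme 1.5 nM, Z-FR-AMC 2 uM, NaOAc 100 mM pH 5.5, DTT 5 mM, Triton X-100 0.01%; 15 min RT compound preincubation; kinetic ex360/em450, 60 s delta.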
Active calls of the source: *; ? = inconclusive. The call rests on the fitted dose curve; in most records, active means well fitted curve in the direction sought with a large enough effect; inconclusive means small, poorly fitted or top-dose-only effect, or another doubt; inactive means no such curve, though single readings can be large; an effect the other way counts as inactive or inconclusive. Potency means the concentration at half of the fitted maximal effect.

SMILES	Cruzain inh noDet	Cruzain inh Det
CCOC(=O)c1cccc(NC(=O)CCc2c(C)nn(-c3ccc(N4CCCCC4)nn3)c2C)c1	?	-6%
O=C(NC(=S)Nc1ccc(N2CCOCC2)cc1)c1ccc2c(c1)OCCO2	-16%	-9%
Nc1ncnc2c1ncn2[C@@H]1O[C@H](COP(=O)(O)O)[C@@H](O)[C@@H]1O	2%	-1%
CCOC(=O)c1c(-c2ccccc2)csc1NC(=O)c1cc(-c2cccc(OC)c2)on1	-7%	-3%
CCc1nnc(NS(=O)(=O)c2ccc(NC(=S)Nc3ccc(F)cc3)cc2)s1	12%	-4%
CCCOc1ccc(-c2nc(SCC(=O)c3ccc(Cl)cc3)n[nH]2)cc1	10µM*	1%
Cc1cccc(NC(=O)/C(=C\c2ccc([N+](=O)[O-])o2)NC(=O)c2ccc(Cl)cc2)c1	-20%	-3%
Cc1ccc(C(C)C)c2oc(=O)cc(-c3ccc(-c4ccc(C(F)(F)F)cc4)cc3)c12	?	1%
Cc1c(O)c(CN2CCCCC2)cc2c3c(c(=O)oc12)CCC3	?	-29%
Cc1csc(/N=C/c2ccc([N+](=O)[O-])cc2)n1	20µM*	1%
Cc1ccc(C2=N/C(=C\N3CCCCC3)C(=O)O2)cc1	-9%	-9%
Cc1ccccc1Nc1c(-c2cc(Br)ccc2F)nc2ccccn12	-5%	-1%
Cc1cccc2c1-c1sc(C(=O)NCCc3ccc(Cl)cc3)cc1CO2	25µM*	-5%
O=C(Nc1nc(-c2ccncc2)cs1)C1c2ccccc2Oc2ccccc21	?	-10%
Cc1ccc(S(=O)(=O)Nc2ccccc2C(=O)OC(C)C(=O)Nc2ccc3ccccc3c2)cc1[N+](=O)[O-] (stereo not given)	7.9µM*	-4%
CN1C(=O)/C(=C2\SC(=S)N(CC3CCCO3)C2=O)c2ccccc21 (stereo not given)	0%	0%
COc1ccc(CCNC(=O)c2cc3c(=O)n(C)c4ccccc4c3s2)cc1OC	7%	-4%
CCCSCCCNC(=O)c1ccc(C)c(NC(=O)c2nsc3ccccc23)c1	5%	2%
CC(NC(=O)Cn1ncc2c3ccccc3n(Cc3ccc(F)cc3)c2c1=O)c1ccccc1 (stereo not given)	-16%	-2%
COc1ccc(-c2c(C)c3ccc(O)c(CN4CCCC4)c3oc2=O)cc1	3%	-6%
O=C(Nc1ccc(F)cc1)C1CCN(c2nc3ccccc3n3cccc23)CC1	10%	-6%
COC(=O)c1ccccc1NC(=S)N(Cc1ccc2c(c1)OCO2)Cc1cc2cc(OC)ccc2[nH]c1=O	10µM*	-10%
O=C(Cn1c(=O)n(CC2CCCO2)c(=O)c2ccccc21)Nc1ccc(F)cc1F (stereo not given)	11%	-1%
COc1cc(C(=O)N2CCc3c([nH]c4ccccc34)C2c2ccccc2)cc(OC)c1OC (stereo not given)	?	-4%
O=C(Cn1c(=O)n(CCc2c[nH]c3ccccc23)c(=O)c2cccnc21)Nc1ccccc1F	?	-2%
SMILES	Cruzain inh noDet	Cruzain inh Det
Cn1c(=O)c(C(=O)COC(=O)c2cc(-c3ccccc3)nc3ccccc23)c(N)n(Cc2ccccc2)c1=O	10µM*	0%
Cn1c(NC(=S)Nc2ccccc2)nc2ccccc21	?	1%
Cc1cc(C)c2sc(N(Cc3cccnc3)C(=O)CCOc3ccccc3)nc2c1	-7%	-3%
Cc1ccc(Cl)cc1Nc1nc(-c2sc(NC(=O)c3cccc(Cl)c3)nc2C)cs1	4µM*	11%
CC(=O)O[C@@H](C)C[N+](C)(C)C	2%	-3%
Cc1cc(C)cc(NC(=O)COc2ccc3c(C)c(Cc4ccccc4)c(=O)oc3c2)c1	?	-6%
O=C(Cn1c(=O)n(Cc2ccco2)c(=O)c2ccccc21)Nc1cccc(F)c1	-19%	-9%
CCOc1ccc(C2=Nn3c(nnc3-c3ccccc3)SC2)cc1Cl	20µM*	1%
Cc1cccc(-c2nc(SCC(=O)N(C)c3ccccc3)c3c(=O)n(C)c(=O)n(C)c3n2)c1	17%	1%
CO/N=C(\C(=O)N[C@@H]1C(=O)N2C(C(=O)[O-])=C(C[N+]3(C)CCCC3)CS[C@@H]12)c1csc(N)n1	-16%	-17%
CC(C)(CNC(=O)C1CCCC1)CNC(=O)C1CCCC1	-6%	-1%
CC(/C=N/N1CCN(c2ccc(C)cc2)CC1)=C\c1ccccc1	-29%	-1%
Cc1ccc(NC(=O)CN2C(=O)COc3ccc(S(=O)(=O)N4CCCCCC4)cc32)cc1C	-1%	-6%
COC(=O)c1c(-c2cccs2)csc1NC(=O)COc1ccc(C(C)(C)C)cc1	25µM*	-4%
COc1ccc(OC)c(CNC(=O)Cc2ccc(NC(=O)N3CCCCc4ccccc43)cc2)c1	3%	-4%
Cc1cc(NC(=O)CSc2nc(-c3ccco3)cc(C(F)(F)F)n2)no1	20µM*	-4%
CC(=O)Nc1nc(C)c(-c2csc(Nc3ccc(O)cc3)n2)s1	13µM*	-28%
CCOc1ccc(CCNC(=O)c2sc3nc4n(c(=O)c3c2C)CCCC4)cc1	-21%	-4%
Cc1ccc(NC(=O)Cn2ccn(-c3ccc(F)c(F)c3)c(=O)c2=O)cc1C	-6%	-1%
Clc1cc(Cl)cc(Cl)c1	-2%	0%
CC(C)c1ccc(S(=O)(=O)c2cn(Cc3ccc(F)cc3)c3cc4c(cc3c2=O)OCO4)cc1	?	-2%
O=C(CC1S/C(=N/N=C/c2cccs2)NC1=O)Nc1ccc(Cl)cc1 (stereo not given)	-27%	-2%
Cc1ccc(C2c3cccn3CCN2S(=O)(=O)c2ccc([N+](=O)[O-])cc2)cc1 (stereo not given)	32µM*	-6%
CS(=O)(=O)N1CCc2cc(-c3csc(NC(=O)Cc4ccccc4)n3)ccc21	?	-1%
Nc1ccc(-c2ccc(Nc3cc(S(=O)(=O)O)c(N)c4c3C(=O)c3ccccc3C4=O)cc2)c(S(=O)(=O)O)c1	-1%	3%
SMILES	Cruzain inh noDet	Cruzain inh Det
CNS(=O)(=O)c1cn(CC(=O)Nc2cccc(OC)c2)cc1S(=O)(=O)NC	-2%	0%
O=C(Nc1ccc2oc(-c3ccc4ccccc4c3)nc2c1)c1cc(Cl)ccc1Cl	5µM*	-1%
Cc1ccc(CNC(=O)/C=C/c2ccccc2Cl)cc1	-2%	0%
Cc1ccccc1NCC(=O)N/N=C/c1c(C)c(C(=O)c2ccc(Cl)cc2)n2ccccc12	7.9µM*	-9%
O=C1c2cccc(O)c2C(=O)c2c(O[C@@H]3O[C@H](CO)[C@@H](O)[C@H](O)[C@@H]3O)cccc21	-6%	1%
Cc1ccc(C)n1-c1nnc(N2CCCC(C(=O)NCc3ccc(Cl)cc3)C2)s1 (stereo not given)	8%	-2%
CCCc1cc(C(=O)Nc2sc(C)c(C)c2C(=O)OCC)no1	20µM*	-3%
O=C(CSc1ncc2c(n1)-c1cc(Cl)ccc1N(Cc1ccccc1)S2(=O)=O)NCCc1ccccc1	6%	3%
CC1=Nc2cc(C(=O)NCc3ccco3)ccc2Sc2ccc(C)cc21	-8%	-10%
CCOc1ccc(Br)cc1S(=O)(=O)Nc1ccc(NC(=O)c2ccccc2C)cc1	?	-2%
Cc1ccc(CN2c3ccccc3-c3nc(SCC(=O)NCCc4ccccc4)ncc3S2(=O)=O)cc1	-13%	2%
COc1cccc(Nc2sc(C(=O)c3ccc4c(c3)OCO4)c(N)c2S(=O)(=O)c2ccccc2)c1	7.9µM*	-1%
COc1cccc(NC(=O)CSc2nc3c(c(-c4ccco4)c2C#N)CCCC3)c1	6.3µM*	6%
Cc1ccc(-c2nc3c(cnn3-c3ccccc3)c(=O)n2-c2ccc(Cl)cc2)cc1	-11%	-3%
Cc1ccc(C)c(NC(=S)NC(NC(=O)Cc2ccccc2)C(Cl)(Cl)Cl)c1 (stereo not given)	25µM*	4%
COc1cc(/C=N/NC(=O)COc2c(C)cc([N+](=O)[O-])cc2C)ccc1OC(=O)c1ccccc1	25µM*	-5%
COc1ccc(-c2cn3nc(N4CCCC(C(=O)NCc5ccc(Cl)cc5)C4)sc3n2)cc1 (stereo not given)	-2%	14µM*
